Where “and” joins values, the source holds several entries; their conditions need not be identical. Equal entries are not always repeated. Inconclusive results are not listed. Entries that show only a call come without a potency. Calls of active or inactive are those of the source. Calls follow the shape of the dose curve; as a rule, active = well fitted cell-killing curve with a large enough effect; inconclusive = small, poorly fitted or top-dose-only effect; inactive = no such curve, though single readings can be large or run the other way.
Potency is read from the fitted curve at half-maximal effect.

A short description of this assay: qHTS of pediatric cancer cell lines to identify multiple opportunities for drug repurposing: Primary screen for SK-N-MC cells (AID 1347093). As to conditions: SK-N-MC viability, CellTiter-Glo luminescence, 48 h; series mostly up to 46 µM. From the text: Drug repurposing or repositioning has been offered as a strategy for drug development in oncology programs. This approach has special potential for childhood cancers and other rare or orphan diseases, where the expected return on new drug development has been a disincentive to pharmaceuticals.
In this project we exploit the poly-pharmacology of drugs to discover new indications via phenotypic screening of a panel of 19 well-characterized cell lines derived from solid tumors seen in children and adolescents. The goal is to identify approved drugs with previously unrecognized anticancer properties that has the potential to reveal new mechanisms and biological processes involved in carcinogenesis or drug resistance. We employed a titration-based paradigm (quantitative high-throughput screening or qHTS), where all compounds were tested at multiple concentrations for their effect on cell viability. Concentration-response curves (CRCs) were derived directly from the primary screen, and both potency and efficacy values were used to identify compounds with robust bioactivity profiles. We screened the NIH Chemical Genomics Center (NCGC) Pharmaceutical Collection (NPC) and Mechanism Interrogation Plate (MIPE) small molecule collections of approved and investigational compounds against these cell lines; and measured metabolically active cells after 48 hours of compound treatment as a proxy for cell viability.
Assay Submitter: Nathalia J. Martinez, National Center for Advancing Translational Sciences, National Institutes of Health, Rockville, MD, USA; email: natalia.martinez@nih.gov
[1] Shen, M et al. Quantitative high-throughput phenotypic screening of pediatric cancer cell lines identifies multiple opportunities for drug repurposing. Oncotarget 2017 Dec 19;9(4):4758-4772. PMID 29435139.
The cells were obtained from University of North Carolina (UNC), Pediatric Preclinical Testing Program (PPT), and Coriell Institute (CI).
qHTS cell viability assay:
Cells were assayed in growth media at a density of 500-1,000 cells/well. Five microliters of cells were dispensed into 1,536-well, white, solid-bottom, TC-treated plates (Greiner Bio One) using a multidrop dispenser and incubated at 37 degrees C, 5% CO2, under a humidified atmosphere for 5 hours. Twenty-three nanoliters of compounds and controls (neutral control DMSO or positive control bortezomib at final concentration of 2.3 µM) were subsequently transferred by Kalypsys pintool. For primary screens, the MIPE collection was tested at 11-point dilutions (final concentrations range from 0.78 nM to 46 µM) and the NPC collection at 8-point dilutions (final concentrations range from 0.59nM to 46 µM). Compounds tested in follow-up screens were assayed at 11-point dilutions. Cells were incubated for 48 hours, followed by addition of 3 uL of CellTiter-Glo (Promega). After a 15 min incubation at room temperature, samples were analyzed for luminescence intensity using a ViewLux High-throughput CCD imager equipped with clear filters.
For the compound `Cc1cccc(C)c1NC(=O)CN1CCCC1=O`, the Potency result is “inactive”.

On to `C=CCN1CC[C@]23c4c5ccc(O)c4O[C@H]2C(=O)CC[C@@]3(O)[C@H]1C5`, for which the Potency result was “inactive”.

`O=C1NCN(c2ccccc2)C12CCN(CC1COc3ccccc3O1)CC2` (stereo not given): the Potency result is “inactive”.

On to `CN(C)CCc1ccc(O)cc1`, for which the Potency entry is “inactive”.

Turning to `CCN(C(C)=O)c1cccc(-c2ccnc3c(C#N)cnn23)c1`, the Potency result was “inactive”.

Consider `NCC1(CC(=O)O)CCCCC1`, for which the Potency result is “inactive”.

Consider `CC(C)(C)NCC(O)c1cc(Cl)c(N)c(Cl)c1` (stereo not given), for which the Potency result was “inactive”.

Consider `NCC(O)c1ccc(O)cc1` (stereo not given), for which the Potency result is “inactive”.

On to `NCCc1cc(O)c(O)cc1O`, for which the Potency entry is “inactive”.

For the compound `C[C@@H]1O[C@@H](O[C@H]2C[C@@H](O)[C@]3(CO)[C@H]4[C@H](O)C[C@]5(C)[C@@H](C6=CC(=O)OC6)CC[C@]5(O)[C@@H]4CC[C@]3(O)C2)[C@H](O)[C@H](O)[C@H]1O`, the Potency is 16.6 nM (active) and 23.7 nM (active).

On to `CC[N+](CC)(CC)CC`, for which the Potency result was “inactive”.

As to `c1ccc2c(c1)Nc1ccccc1S2`, the Potency result was “inactive”.

In the case of `O=c1[nH]c2ccccc2n1C1CCN(CCCC(c2ccc(F)cc2)c2ccc(F)cc2)CC1`, the Potency is 16.8 µM (active).

Take `Fc1ccc(C(OCCN2CCN(CCCc3ccccc3)CC2)c2ccc(F)cc2)cc1`: the Potency is 9.35 µM (active) and 10.6 µM (active).

Turning to `OCCOc1ccccc1`, the Potency result was “inactive”.

On to `CN(C)CCN(C)CCc1ccc(Cl)c(Cl)c1`, for which the Potency is 14.8 µM (active).

In the case of `N[C@@H](Cc1ccc(Oc2cc(I)c(O)c(I)c2)c(I)c1)C(=O)O`, the Potency result is “inactive”.

Consider `N[C@@H](Cc1ccc(N(CCCl)CCCl)cc1)C(=O)O`, for which the Potency is 2.99 µM (active) and 2.35 µM (active).

With `C[C@H]1O[C@@H](O[C@H]2[C@@H](O)C[C@H](O[C@H]3[C@@H](O)C[C@H](O[C@H]4CC[C@@]5(C)[C@H](CC[C@@H]6[C@@H]5CC[C@]5(C)[C@@H](C7=CC(=O)OC7)CC[C@]65O)C4)O[C@@H]3C)O[C@@H]2C)C[C@H](O)[C@@H]1O`, the Potency is 0.0053 µM (active).

Turning to `Cc1cccc(C)c1NC1=NCCCS1`, the Potency result is “inactive”.

For `CC1NCCOC1c1ccccc1` (stereo not given), the Potency result is “inactive”.

Consider `CCOP(=S)(OCC)Oc1cc(C)nc(C(C)C)n1`, for which the Potency result was “inactive”.

Regarding `Cc1sc2c(c1C)C(c1ccc(Cl)cc1)=N[C@@H](CC(=O)OC(C)(C)C)c1nnc(C)n1-2`, the Potency was 0.118 µM (active).

In the case of `CC(O)(CS(=O)(=O)c1ccc(F)cc1)C(=O)Nc1ccc(C#N)c(C(F)(F)F)c1` (stereo not given), the Potency was 0.469 µM (active).

On to `Clc1cccc(N2CCNCC2)c1`, for which the Potency entry is “inactive”.

For the compound `CNC(=O)c1ccc(N2C(=S)N(c3ccc(C#N)c(C(F)(F)F)c3)C(=O)C23CCC3)cc1F`, the Potency is 5.9 µM (active).

For the compound `CCCN1CCC[C@@H]2Cc3nc(N)ncc3C[C@H]21`, the Potency result is “inactive”.

`CC1=C2C[C@@H]3[C@@H](CC=C4C[C@@H](O)CC[C@@]43C)[C@@H]2CC[C@]12O[C@H]1C[C@H](C)CN[C@H]1[C@H]2C`: the Potency entry was “inactive”.

For `CC(C)=CC1C(C(=O)OCc2cccc(Oc3ccccc3)c2)C1(C)C` (stereo not given), the Potency result was “inactive”.

`O=C(O)c1ccc2[nH]cc(CCCCN3CC=C(c4ccccc4)CC3)c2c1`: the Potency entry was “inactive”.

With `CC1OC(C)OC(C)O1` (stereo not given), the Potency entry is “inactive”.

For `Oc1ccccc1-c1ccccc1`, the Potency entry was “inactive”.

With `CCCN1CCC[C@@H]2Cc3[nH]ncc3C[C@H]21`, the Potency entry was “inactive”.

As for `CCCC(C)(COC(N)=O)COC(=O)NC(C)C` (stereo not given), the Potency result is “inactive”.

Turning to `C[C@]12CCC(=O)C(O)=C1CC[C@@H]1[C@@H]2CC[C@]2(C)C(=O)CC[C@@H]12`, the Potency result is “inactive”.

Regarding `CN(C)[C@@H]1C(=O)C(C(N)=O)=C(O)[C@@]2(O)C(=O)C3=C(O)c4c(O)cccc4[C@@](C)(O)[C@H]3C[C@@H]12`, the Potency entry is “inactive”.

On to `CC[C@@H](CO)NC(=O)[C@@H]1C=C2c3cccc4[nH]cc(c34)C[C@H]2N(C)C1`, for which the Potency entry is “inactive”.

For `CNC(=O)N1N=C(c2ccc(N)cc2)c2cc3c(cc2CC1C)OCO3` (stereo not given), the Potency was 9.35 µM (active).

As for `CC[N+]1(C)CCCC(OC(=O)C(O)(c2ccccc2)c2ccccc2)C1` (stereo not given), the Potency entry is “inactive”.

On to `O=C(NC(O)C(Cl)(Cl)Cl)NC(O)C(Cl)(Cl)Cl` (stereo not given), for which the Potency result is “inactive”.

Values taken from PubChem BioAssay (NCATS).
